# Source: PubChem
# Rv3671c protease: inhibitors of M. tuberculosis serine protease Rv3671c. P9WHR9. inhibition, % at 5.96 µM. 0.048% of 320,000 active; in the data active = inhibition above about 38%;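 note: extracellular domain of Rv3671c used as enzyme; 0% = enzyme with DMSO and 100% = no enzyme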
# Mtb bLac sens: beta-lactam sensitization of Mtb H37Rv; M. tuberculosis H37Rv growth with meropenem, percent inhibition; inhibition, % at 25 µM; 0.27% of 330,000 active; call rule not given here;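 note: growth measured after seven days incubation then overnight dye step; 0% = bacteria only wells and 100% = bacteria with antibiotic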
# Mtb UGM inh: inhibitors of M. tuberculosis UDP-galactopyranose mutase; P9WIQ1; purified UGM, fluorescence polarization probe displacement; inhibition, % at 10 µM; 0.06% of 320,000 active; AID 504406; in the data active = inhibition above about 10%, passing the limit was not always enough; inconclusive = no clear call, values can overlap the other calls
# GDH-TPI inh: inhibits GDH-TPI coupling enzymes, artifact for Mtb FBA screen; GDH-TPI coupled enzyme counterscreen, NADH absorbance; inhibition, % at 4.8 µM; 1.2% of 360,000 active; AID 588335; in the data active = inhibition above about 30%;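 note: 0% = DMSO wells and 100% = wells lacking the enzyme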
# Mtb FBA inh: Mtb fructose-bisphosphate aldolase inhibition. P9WQA3. purified M. tuberculosis FBA, fluorescence read-out. inhibition, % at 1 µM. 2.3% of 360,000 active. AID 588726; in the data active = inhibition above about 27%;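 note: 0% = vehicle and 100% = reference inhibitor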
# Target sequence (P9WQA3 whole entry, looked up): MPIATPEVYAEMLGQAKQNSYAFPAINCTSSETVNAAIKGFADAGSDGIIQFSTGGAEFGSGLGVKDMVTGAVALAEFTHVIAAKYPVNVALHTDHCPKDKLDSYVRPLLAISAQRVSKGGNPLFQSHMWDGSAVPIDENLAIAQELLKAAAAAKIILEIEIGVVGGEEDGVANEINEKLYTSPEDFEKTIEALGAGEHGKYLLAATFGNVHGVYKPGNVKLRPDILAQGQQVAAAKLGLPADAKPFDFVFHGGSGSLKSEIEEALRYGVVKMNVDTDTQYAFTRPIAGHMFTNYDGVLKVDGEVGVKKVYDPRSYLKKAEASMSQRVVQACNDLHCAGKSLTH
# * hit, by the source's call; u = inconclusive; x = no result given; + = active, no number. Compounds with a hit are over-represented: about 3.5% of the library has one in this group of screens.
SMILES,Rv3671c protease,Mtb bLac sens,Mtb UGM inh,GDH-TPI inh,Mtb FBA inh
Cc1ccc(S(=O)(=O)c2cc3c(=O)n4ccccc4nc3n(CCCN3CCOCC3)c2=N)cc1C,-3.3,0.1,2.2,17.2,128.1*
O=[N+]([O-])c1ccc(/C=[N+](\[O-])[C@@H]2CCCC[C@@H]2/[N+]([O-])=C/c2ccc([N+](=O)[O-])o2)o1,-9.3,99.7,1.2,34.0*,-0.8
CC(C)c1ccc(N=Nc2c(O)[nH]c(=O)[nH]c2=O)cc1,3.0,-2.0,-5.6,7.8,0.4
CC1(C)CC(=O)CC(=O)/C1=N\Nc1c(Cl)cc(Cl)cc1Cl,-6.5,12.6,0.2,14.5,4.3
O=C(Nc1ccc2c(c1)OCO2)C1Cc2c(-c3ccncc3)ccnc2O1 (stereo not drawn),x,x,x,14.2,0.1
COc1cc(/C=N/NC(=O)c2ccccc2)ccc1O,-4.9,5.5,4.1,18.0,-1.8
CCOc1cc(/C=N/NC(=O)c2nnn(-c3nonc3N)c2C)ccc1OCc1cccc(F)c1,-3.6,3.6,2.8,0.9,4.3
Cc1ccsc1/C=N/Nc1nc2ccccc2s1,-3.9,-2.5,x,20.1,0.0
COCCn1cc(C(=O)N2CCC(C)CC2)c2c3ccccc3n(C)c2c1=O,-4.5,0.3,0.9,-3.2,43.1*
COC(=O)c1ccc(C(=O)OC)c(NC(=S)N2CCN(c3ccccc3)CC2)c1,7.4,6.5,-2.0,15.9,29.5*
COc1ccc(CCn2c(=N)c(C(=O)NC3CCCC3)cc3c(=O)n4ccccc4nc32)cc1OC,-10.7,7.9,0.7,9.4,-2.4
Cc1c(C(=O)/C=C/N(C)C)nnn1-c1ccc(Cl)cc1Cl,-5.0,-4.1,2.1,32.7*,-3.2
COc1ccc(-c2cc(=O)c3c(OC)c(OC)c(OC)c(OC)c3o2)cc1OC,0.7,5.9,-1.0,32.4*,7.4
CC1(C)CC(=O)c2cc(OCC(=O)NCCCN3CCN(c4ccccc4F)CC3)ccc2O1,1.4,-8.4,-0.9,12.6,15.2
COc1ccc([C@H]2CC(=O)C=C(c3ccnc4ccc(Cl)cc34)C2)cc1,-7.3,45.7,0.6,3.5,1.8
O=C(NN1CCOCC1)c1cccc(Cl)c1,3.9,-2.1,1.6,-8.1,15.7
Cc1cccc(OCC(=O)N(Cc2ccc(C)o2)C2CCS(=O)(=O)C2)c1 (stereo not drawn),3.2,2.7,-1.4,8.6,-3.1
CCCCOCCCn1c(N)c(C(=O)OCCOC)c2nc3ccccc3nc21,-10.3,35.1,-0.7,15.2,133.7*
CCN1CCN(c2ccc(S(=O)(=O)N3CCCCC3)cc2NC(=O)/C=C/c2cc(OC)ccc2OC)CC1,-1.2,2.6,-0.5,7.5,20.4
Cc1ccc(C)n1-c1nccc(-c2ccco2)n1,0.6,2.3,x,5.7,158.4*
CC(=O)NCCNc1nc2cc(-c3ccc(C)cc3)sc2c(=O)n1C,x,x,x,17.7,3.1
CN(C)C(=O)CCC(=O)N(C)CC1CCCN(CCc2ccc(F)cc2)C1 (stereo not drawn),-2.7,1.2,2.3,-0.8,187.9*
CCCCOC(=O)Nc1nnc(CCOCC)s1,3.0,-5.7,-0.9,46.8*,-0.4
CCCCCN(C(=O)CCC(=O)OC(C)C(=O)c1ccc(CC)cc1)c1c(N)n(CCCC)c(=O)[nH]c1=O (stereo not drawn),x,x,x,4.8,-1.1
COc1ccccc1-c1coc2c(CN(C)C)c(O)ccc2c1=O,3.8,2.2,0.0,21.9,188.3*
SMILES,Rv3671c protease,Mtb bLac sens,Mtb UGM inh,GDH-TPI inh,Mtb FBA inh
CN(CC(=O)Nc1ccccc1Br)C(=O)c1sccc1-c1ccccc1,-5.7,4.6,2.3,-1.1,-1.1
CCOc1ccc(NC(=O)CN2CCN(CC(=O)Nc3ccc4c(c3)OCCO4)CC2)cc1,7.7,-4.4,-2.2,9.3,4.3
Cc1c(NC(=S)N/N=C/c2cc([N+](=O)[O-])ccc2O)c(=O)n(-c2ccccc2)n1C,6.5,-2.3,1.4,49.4*,-10.8
CN(C)c1ccc(C(=O)N/N=C/C23CC[C@@H](O)CC2(O)CC[C@@H]2[C@@H]3CCC3(C)C(C4=CC(=O)OC4)CCC23O)cc1 (stereo partly drawn),-1.7,-5.6,1.3,45.5*,1.5
O=C(C1CCN(S(=O)(=O)N2CCOCC2)CC1)N1CCN(c2ccc(F)cc2)CC1,3.2,1.9,-2.3,-15.5,-2.6
CCOc1ccccc1-c1nnc(SCC(=O)NC2CC2)n1CC,4.3,-13.5,2.2,-3.5,3.9
CC(=O)c1ccc(-c2ccc(/C=C(/Sc3n[nH]c(C)n3)C(=O)O)o2)cc1,6.7,23.3,2.5,39.2*,-16.5
CCOC(=O)CNc1c(-c2ccc(O)cc2)nc2ccc(Cl)cn12,6.2,1.9,2.6,16.2,4.7
CC(C)Cn1nc(NC(=O)C2CCCO2)c2cc3ccccc3nc21 (stereo not drawn),4.4,7.7,3.2,-1.5,9.8
COc1cc(NC(=O)Cc2ccccc2)c(C(=O)O)cc1OC,-3.1,7.2,1.3,-0.3,-1.0
C1=C\CCC2(OCCO2)C2(CC/1)OCCO2,x,x,x,2.6,-2.4
CC(OC(=O)/C=C/c1ccccc1Cl)C(=O)NC1CCCCC1C (stereo not drawn),-7.5,-4.5,0.6,5.0,3.0
COc1ccc(C=Nc2cccc3c(=O)[nH][nH]c(=O)c23)c2ccccc12,2.2,-3.5,-1.5,30.9*,5.3
N#C/C(=C\c1ccc[nH]1)C(=O)NCC1CCCO1 (stereo not drawn),6.9,6.6,-5.7,34.5*,0.6
COc1ccc(Nc2cc(C(=O)NCc3ccco3)c3ccccc3n2)cc1,-4.9,2.5,1.4,x,x
O=C(COC(=O)c1ccc([N+](=O)[O-])o1)NC1CCCC1,-11.3,84.7,21.4*,1.7,-1.9
O=C(COC(=O)c1cc(S(=O)(=O)N2CCCCC2)ccc1N1CCOCC1)c1ccccc1Cl,x,x,x,-4.0,3.4
O=C(Cc1ccc(Cl)cc1)Nc1ccc(Br)cn1,0.5,2.8,1.0,-4.6,1.0
O=C(NC(NCc1cccnc1)C(Cl)(Cl)Cl)c1cccc2ccccc12 (stereo not drawn),-8.3,0.5,1.6,-5.2,-2.8
COc1ccc(-c2cc(C(F)(F)F)c(C#N)c(=O)[nH]2)cc1,3.5,-1.1,1.7,24.7,+
O=c1cc(-c2ccc(O)cc2)oc2ccc(O)cc12,1.0,-4.7,4.1,37.4*,3.6
Cc1cc(OCC(=O)NCc2ccccn2)c2c(C)c(C)c(=O)oc2c1,-5.5,2.4,0.4,21.6,119.8*
CCSc1nnc(NC(=O)C2CCCN(C(=O)c3ccc(Cl)cc3)C2)s1 (stereo not drawn),x,x,x,7.1,0.1
CC1CC(=O)Nc2ccccc2N1C(=O)COc1cc(Cl)ccc1Cl (stereo not drawn),-3.4,0.0,-2.9,4.8,2.8
O=C(CNS(=O)(=O)c1cccs1)N1CCN(c2ccccn2)CC1,6.1,1.2,-1.6,7.5,87.2*
CC(C)COc1ccc(CSCCNC(=S)Nc2ccccc2)cc1,-48.5,67.2,-2.1,-8.3,74.0*
COc1ccc2cc(C3=CC(=O)CCC3)ccc2c1,x,x,x,31.5*,23.2
CCN(CC)Cc1c(O)ccc2c(=O)c(-c3ccc4c(c3)OCCO4)coc12,5.2,-1.8,-0.6,31.2*,22.5
N=c1c(S(=O)(=O)c2ccc(Br)cc2)cc2c(=O)n3ccccc3nc2n1C1CCCC1,-1.4,-0.4,1.7,3.0,9.6
O=C(CSc1n[nH]c(-c2ccc(Br)cc2)n1)NC1CCCC1,-3.7,-6.7,1.0,-2.2,0.1
